# Experimental data as given in the supplement of paper PMC6555819.
# Columns and labels:
# Assay in all cases: PBM binding z-score (relative to random genomic background probes); higher = stronger binding; sequences stand for … in GC…GCGATTGACAGCGTAGAATGAAGG
# [1] = test system: FXR:RXRa (NR concentration 270 nM, RXRa partner concentration 90 nM)
# Summary of the method: (§1)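 For binding z-scores, the reference was random background probes on custom Agilent 4×180K protein-binding microarrays. These arrays were incubated 1 h with ligand-free nuclear receptor dimers in PBS pH 7.4, 2% milk, 0.02% Triton X-100, 1 mM DTT, 0.2 mg/mL BSA and 0.4 mg/ml salmon testes DNA. Fluorescence was scanned after antibody detection of each partner (one per run) and regression-normalized.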
# [2] = test system: LXRa:RXRa (NR concentration 270 nM, RXRa partner concentration 90 nM)
# Summary of the method: as §1
# [3] = test system: LXRa homodimer (NR concentration 270 nM)
# Summary of the method: as §1
# [4] = test system: LXRb:RXRa (NR concentration 270 nM, RXRa partner concentration 90 nM)
# Summary of the method: as §1
# [5] = test system: PPARa:RXRa (NR concentration 270 nM, RXRa partner concentration 90 nM)
# Summary of the method: as §1
# [6] = test system: PPARg:RXRa (NR concentration 180 nM, RXRa partner concentration 90 nM)
# Summary of the method: as §1
# [7] = test system: PPARg:RXRa 270nM:90nM, anti-RXR (NR concentration 270 nM, RXRa partner concentration 90 nM)
# Summary of the method: as §1
# [8] = test system: PPARg:RXRa 30nM:10nM, anti-RXR (NR concentration 30 nM, RXRa partner concentration 10 nM)
# Summary of the method: as §1
# [9] = test system: PPARg:RXRa 90nM:30nM, anti-RXR (NR concentration 90 nM, RXRa partner concentration 30 nM)
# Summary of the method: as §1
Sequence,PBM binding z-score [1],PBM binding z-score [2],PBM binding z-score [3],PBM binding z-score [4],PBM binding z-score [5],PBM binding z-score [6],PBM binding z-score [7],PBM binding z-score [8],PBM binding z-score [9]
CTATGTAGGTTAAGGAGGTCATTCAGTTTGAAAG,3.87,4.84,4.54,3.92,5.23,6.14,5.71,3.14,5.11
CCGGGTAGGTTACGAGGGGGCATTCAGTGCGAAT,2.48,7.2,1.5,6.39,3.54,1.6,2.96,1.05,2.49
TCGAGTAGGTTACGGCGGCATTCAGGGATGAAGA,-0.0492,0.356,-0.342,0.0226,1.32,0.838,1.73,1.18,1.43
CTATGTAGGTTAAGGGGGGCATTCAGTTTGAAAG,3.22,3.64,1.74,6.04,4.85,8.88,7.37,6.02,7.7
CCGAGTAGGTTACGCGGGGGCATTCAGTGCGAAT,3.18,6.77,1.34,6.01,3.32,2.36,3.3,1.11,2.24
TCGAGTAGGTTACGGGGGCATTCAAGGATGAAGA,2.72,3.01,0.487,4.72,4.27,6.08,5.8,3.65,4.94
CCGAGTAGGTTACAAGGGGGCATTCAGTGCGAAT,2.05,7.37,2.35,6.52,3.41,2.25,3.68,0.773,2.98
TCGAGGAGGTTACGGGGGCATTCAGGGATGAAGA,5,3.99,0.868,5.71,5.33,6.77,5.92,4.08,5.24
CTATGTAGGTTAAGGGGGTCAGTCAGTTTGAAAG,3.26,3.55,1.38,5.26,5.54,8.01,7.42,5.06,7.09
CCGAGTAGGTTACGAGGGGGCATTAAGTGCGAAT,2.79,6.98,1.2,6.3,3.38,2.04,3.06,0.817,2.16
CCGAGTAGGTTAGGAGGGGGCATTCAGTGCGAAT,2.47,4.27,1.19,5.24,2.86,1.74,2.65,1.44,2.24
CCGAGTAGGTTACGAGGGGGCATTTAGTGCGAAT,2.43,7.16,1.74,6.59,3.54,1.87,3.44,1.22,2.89
CTATGTAGGTTAAGGGGGTCATCCAGTTTGAAAG,4.86,4.86,2.5,6.27,6.19,8.53,7.67,6.02,7.82
CCGAGTAGGTTATGAGGGGGCATTCAGTGCGAAT,3.13,6.86,1.95,6.27,3.29,1.69,3.12,1.53,2.77
TCAAGTAGGTTACGGGGGCATTCAGGGATGAAGA,3.28,3.4,1.53,5.4,4.49,7.97,7.05,6.15,6.95
CCGAGTAGGCTACGAGGGGGCATTCAGTGCGAAT,0.473,3.15,0.222,3.4,1.72,0.0175,1.1,-0.389,0.48
